Inconclusive results are not listed. Where a call stands in place of a potency, no number is given. A number with no mark means an inactive call. The source made the active and inactive calls. Calls follow the shape of the dose curve; as a rule, active = well fitted inhibition curve with a large enough effect; inconclusive = small, poorly fitted or top-dose-only effect; inactive = no such curve, though single readings can be large or run the other way.
Legend:
[1] = system: Zika virus NS2B-NS3 protease (unlinked complex); experiment: Primary screen GU Rhodamine qHTS for Zika virus inhibitors: Unlinked NS2B-NS3 protease assay (AID 1347159); also: nearly all actives have a fitted effect of over 60% in size
Method in brief: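 Buffer 10 mM Tris-HCl pH 8.0, 0.01% Tween 20. Unlinked protease 25 nM; compound preincubation 15 min, RT, protected from light. Substrate Rhod110, 1.5 microM; ~15% conversion in 15 min.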

[2] = system: Zika virus NS2B-NS3 protease (linked construct); experiment: Primary screen NINDS Rhodamine qHTS for Zika virus inhibitors (AID 1347160); also: nearly all actives have a fitted effect of over 55% in size
Method in brief: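 Aprotinin served as in-plate control. Conditions: 25 nM linked NS2B-NS3, pH 8.0 Tris buffer, titrated compounds, 15 min preincubation and 15 min reaction with 1.5 microM Rhod110 substrate at room temperature.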

| SMILES | activity change, negative = inhibition [1] | Potency [2] | Potency [1] |
| --- | --- | --- | --- |
| CC(=O)O[C@@H]1[C@H](O[C@@H]2OC[C@](O)(CO)[C@H]2O)[C@@H](O[C@@H]2O[C@@H](C)[C@H](O)[C@@H](O[C@@H]3O[C@H](CO)[C@@H](O)[C@H](O)[C@H]3O)[C@H]2O)[C@H](OC(=O)[C@]23CCC(C)(C)C[C@H]2C2=CCC4[C@@]5(C)C[C@H](O)[C@H](O[C@@H]6O[C@H](C(=O)O)[C@@H](O)[C@H](O)[C@H]6O)[C@@](C)(C(=O)O)C5CC[C@@]4(C)[C@]2(C)CC3)O[C@@H]1C (stereo partly specified) | 2.67% [at 19.1 µM] | inactive | – |
| CC(C)(O)c1ccc2c(c1)C(=O)C[C@H]1[C@](C)(C(=O)O)CCC[C@]21C | – | inactive | inactive |
| O=C(O)c1cccc(C(=O)CCC2OC(n3cnc4c(=O)[nH]cnc43)C(O)C2O)c1 (stereo unspecified) | – | inactive | inactive |
| COC(=O)CCC1(C)C(C(C)(C)O)C(O)CC2(C)Oc3c(C)c4c(c(OC)c3CC21)C(=O)OC4 (stereo unspecified) | – | inactive | inactive |
| CC1(C)CC[C@]2(C(=O)OC3OC(CO)C(O)C(O)C3O)CC[C@]3(C)C(=CCC4[C@@]5(C)C[C@@H](O)[C@H](OC6OC(C(=O)O)C(O)C(O)C6O)C(C)(C)C5CC[C@]43C)[C@@H]2C1 (stereo partly specified) | – | inactive | inactive |
| O=C(Nc1ccn(Cc2c(F)cccc2C(F)(F)F)n1)c1c(F)cccc1F | – | inactive | inactive |
| Cc1[nH]c2ccccc2c1CC(=O)N[C@@H](Cc1ccccc1)C(=O)N(C)c1ccccc1 | – | inactive | inactive |
| CC(O)CCc1ccc(O[C@@H]2O[C@H](CO)[C@@H](O)[C@H](O)[C@H]2O)cc1 (stereo partly specified) | – | inactive | inactive |
